The whole screen tested about 98,000 compounds, of which about 4,900 (5%) were called active. Cut-off read from the data, not from the text of the source: active = inhibition above about 30%; inactive = the rest. The sample as a whole holds a higher share of actives than the screen did.

The nature of this experiment: growth inhibition of yeast control strain, primary screen, counter-screen for post-Golgi transport modulator project (AID 738). The settings on record: efflux-deficient yeast background strain, growth absorbance A615, 16 h; at 10 µM; stronger effect = higher value. (Counterscreens check selectivity or assay interference.)
As usually defined, the inhibition is the drop in the measured response relative to a control, in per cent. Regarding `COc1ccc(NC(=O)C(NC(C)=O)C(=O)NCc2ccccc2Cl)cc1` (stereo unspecified), the inhibition was 14% (inactive).
Regarding `CCn1c(SCC(=O)Nc2ccccc2F)nc2c(c1=O)SC(C)C2` (stereo unspecified), the inhibition was 103% (active).
On to `Cc1cc(OC(=O)c2c(Cl)cccc2Cl)nc(C)n1`, for which the inhibition is 3.63% (inactive).
`Cc1cc(C(=O)Nc2c(C)nn(Cc3ccccc3)c2C)on1`: the inhibition is 8.88% (inactive).
For the molecule `CCCn1c(SCC(=O)Nc2c(C)cccc2C)nnc1C(C)C`, the inhibition is -4.88% (inactive).
On to `O=C1CC(C(F)(F)C(F)(F)C(F)(F)C(F)(F)F)=Nc2ccccc2N1`, for which the inhibition is 16.7% (inactive).
As for `O=C(COc1ccc2c(C(F)(F)F)cc(=O)oc2c1)Nc1ccc2c(c1)OCCO2`, the inhibition is 3.57% (inactive).
For `Cc1ccc(CNC(=O)CCNC(=O)Cn2ccc3ccccc3c2=O)cc1` the value was 7.83% (inactive); for `CC1=CC(C)(C)N(C(=O)CSc2nnc(-c3ccccc3)o2)c2ccc(C)cc21`, 72.6% (active).
In the case of `Cc1nc(SCC(=O)c2ccccc2)c([N+](=O)[O-])[nH]1` it was -2.62% (inactive); in that of `COc1cccc(-c2cc3nc4c(c(N5CCC6(CC5)OCCO6)n3n2)CCCC4)c1`, 77.5% (active); in that of `O=C(c1cccc2ccccc12)N1CCN(c2ccccc2F)CC1`, 13.7% (inactive).
For the molecule `CCN1CCC(=NNC(=O)c2ccc(C)c([N+](=O)[O-])c2)CC1`, the inhibition was 3.82% (inactive).
In the case of `COc1ccccc1-c1n[nH]c2c1[C@H](C)CC[C@H]2C(C)C` it was 38% (active).
In the case of `CC12c3ccccc3C(c3ccccc31)C1C(=O)N(Cc3cccnc3)C(=O)C12` (stereo unspecified) it was 4.53% (inactive); in that of `CCOc1cccc(C(=O)Nc2cnn(Cc3ccccc3)c2)c1`, -4.4% (inactive); in that of `O=S(=O)(N1CCOCC1)N1CCN(c2ccccc2F)CC1`, -1.25% (inactive).
Turning to `NC(N)=N/N=C/c1ccc(OCc2ccc(Cl)cc2Cl)cc1`, the inhibition is 67.2% (active).
Take `CCOC(=O)C1CCN(c2ncnc3c2oc2ccc(Br)cc23)CC1`: the inhibition was 47.4% (active).
For `Cc1nn(C)cc1/C=C1\CCC/C(=C\c2cn(C)nc2C)C1=O` the value was 12.9% (inactive).
On to `O=c1[nH]n(-c2cccc(Cl)c2)c2ncccc12`, for which the inhibition was 16.8% (inactive).
For `O=C(CCC(=O)c1cccs1)NCc1ccccc1`, the inhibition is -10% (inactive).
As for `OC(COc1cccc(OCC(O)CN2CCCC2)c1)CN1CCCC1` (stereo unspecified), the inhibition was 0.3% (inactive).
With `O=C(O)c1ccc(NS(=O)(=O)c2cccc3nsnc23)cc1`, the inhibition is 18% (inactive).
With `Cn1cc(S(=O)(=O)N2CCC(Cc3ccccc3)CC2)c(=O)n(C)c1=O`, the inhibition is 2.66% (inactive).
On to `Cc1cc2ccccc2n1CCNC(=O)COc1ccc2ccccc2c1`, for which the inhibition was 44.7% (active).
`O=C1c2ccccc2C(=O)c2c1cccc2N1CCN(Cc2ccccc2)CC1`: the inhibition was 17.7% (inactive).
In the case of `CCCNC(=O)c1c(N)n(-c2ccc(S(N)(=O)=O)cc2)c2nc3ccccc3nc12` it was -2.52% (inactive).
For `COc1ccccc1N1CC(C(=O)Nc2ccc(S(=O)(=O)N3CCOCC3)cc2)CC1=O` (stereo unspecified) the value was 5.2% (inactive); for `CCOc1ccc(NC(=O)CCS(=O)(=O)c2cccc3nsnc23)cc1`, 32.5% (active); for `c1ccc(CSc2nnc(-c3ccco3)c(-c3ccco3)n2)cc1`, 21.3% (inactive).
For `Cc1ccc(C(=O)NC2CCN(C(=O)N3CCOCC3)CC2)cc1` the value was 7.51% (inactive); for `S=c1nccc(-c2cc(Cl)sc2Cl)[nH]1`, -1.82% (inactive).
`CCOC(=O)C1CCN(C(=O)c2oc3ccc(S(=O)(=O)N4CCCCCC4)cc3c2C)CC1`: the inhibition was 8.75% (inactive).
In the case of `Cc1cc(N)n2nc(-c3ccc(C(C)(C)C)cc3)cc2n1` it was 31% (active).
For the molecule `COc1ccc(C2C=C(c3ccc(Br)cc3)Nc3nc(NS(C)(=O)=O)nn32)cc1` (stereo unspecified), the inhibition is -3.73% (inactive).
Regarding `Cc1noc(C)c1COC(=O)c1cc2ccccc2cc1O`, the inhibition was 19.3% (inactive).
Turning to `c1cnc(Nc2nc(-c3ccc4ccccc4c3)cs2)nc1`, the inhibition was 2.57% (inactive).
For `O=[N+]([O-])c1ccccc1NCc1ccc(Cl)cc1`, the inhibition is 9.17% (inactive).
With `CC(C)=CC(=O)Nc1nnc(-c2ccc(F)cc2)s1`, the inhibition was -0.29% (inactive).
With `COc1ccc(-c2nnc(SCC(=O)NC3CCCCC3)o2)cc1OC`, the inhibition is -2.95% (inactive).
With `O=S(=O)(Nc1ccccn1)c1ccc(Oc2ccccc2)cc1`, the inhibition was 5.52% (inactive).
For `Cc1noc(C)c1S(=O)(=O)N(CC(=O)Nc1ccc2c(c1)OCCO2)c1ccc(C(C)C)cc1` the value was 36.1% (active); for `CC(C)(C)Cc1nnc(NC(=O)c2cc(-c3ccccc3)nc3ccccc23)s1`, 9.13% (inactive); for `O=C(c1ccccc1)c1cc(-c2ccccn2)c(N2CCOCC2)s1`, 18% (inactive).
In the case of `Cc1cccc(-n2cnc(C(=O)Nc3cccnc3)c2)n1`, the inhibition was 31.6% (active).
Regarding `CCOc1ccc(OCC)c(NC(=O)CN(C)S(=O)(=O)c2cccc3nsnc23)c1`, the inhibition is 0.74% (inactive).
`COc1ccc(C2Nc3ccccc3C(=O)N2Cc2ccccc2)cc1Cn1nnc2ccccc21` (stereo unspecified): the inhibition was 13.4% (inactive).
In the case of `Cc1ccccc1-c1nc(CS(=O)(=O)CC(=O)N2CCc3ccccc3C2)c(C)o1` it was 30.9% (active); in that of `CN(C)/C=C(\C#N)C(=O)c1cccnc1Oc1ccc(F)cc1F`, 2.7% (inactive).
`CC1CN(c2nc(-c3ccccc3)nnc2-c2ccccc2)CC(C)O1` (stereo unspecified): the inhibition was 31.6% (active).
As to `CC(C)c1ccc(Nc2ncccc2C#N)cc1`, the inhibition was 7.46% (inactive).
`Cc1ccccc1-c1nnc(SCC(=O)NCc2ccc3c(c2)OCO3)n1C`: the inhibition is 12.7% (inactive).
For `c1ccc2c(C[n+]3csc4ccccc43)cccc2c1` the value was 9.79% (inactive); for `CC1Cc2ccccc2N1CC(=O)Nc1ccc2c(c1)OC(F)(F)O2` (stereo unspecified), 17.9% (inactive); for `O=C1NC(Nc2nc3ccccc3s2)(C(F)(F)F)C(=O)N1C1CCCCC1` (stereo unspecified), 47.7% (active).
Regarding `CN(C(=O)CSc1nnc(N)s1)c1c(N)n(Cc2ccccc2)c(=O)[nH]c1=O`, the inhibition was 7.66% (inactive).
Take `O=C(CSc1nnnn1-c1ccc2c(c1)CCC2)Nc1ccc2c(c1)OCCO2`: the inhibition is 39.2% (active).
As to `O=C(O)c1ccccc1-c1ccccc1C(=O)Nc1cccc2ccccc12`, the inhibition was 9.42% (inactive).
On to `CCN(CC)C(=O)CSc1nnc(CNc2ccc(F)cc2)n1Cc1ccco1`, for which the inhibition was 7.51% (inactive).
Regarding `Fc1ccccc1/C=C1\CCCC2=C1Nc1ncnn1C2c1ccccc1F` (stereo unspecified), the inhibition is 35.8% (active).
For `CC(=O)NNc1cc(=O)c2c(=O)n(C)c(=O)n(C)c2[nH]1`, the inhibition is 0.97% (inactive).
On to `O=c1c2ccccc2nnn1CSc1nnnn1-c1ccccc1`, for which the inhibition was 19.6% (inactive).
`O=C(Nc1ccccc1C(F)(F)F)c1cc(-c2ccc(O)cc2)on1`: the inhibition was 2.42% (inactive).
For the molecule `O=C(CCCN1C(=O)c2cccc3cccc(c23)C1=O)N1CCN(Cc2ccc3c(c2)OCO3)CC1`, the inhibition is 13.6% (inactive).
With `O=C(Nc1ccccc1N1CCN(c2ccccc2)CC1)c1cccc(F)c1`, the inhibition was 15.4% (inactive).
Turning to `CCn1c(SCC(=O)c2ccc3ccccc3c2)nnc1-c1cccs1`, the inhibition was 5.6% (inactive).
In the case of `Cc1cccc(OCc2nnc(SCc3nc4cc(C(F)(F)F)ccc4c(=O)[nH]3)o2)c1`, the inhibition was 2.6% (inactive).
Consider `COc1ccc(C(=O)c2c(C)oc3cc([N+](=O)[O-])c(O)c([N+](=O)[O-])c23)cc1`, for which the inhibition is 15% (inactive).
For the molecule `O=C(Nc1nccs1)C1CCN(S(=O)(=O)c2ccc(Cl)c(C(F)(F)F)c2)CC1`, the inhibition was 17.7% (inactive).
On to `Cc1nc(Nc2ccc3c(c2)OCCO3)c2nnn(Cc3ccccc3Cl)c2n1`, for which the inhibition was 57.3% (active).
In the case of `O=S(=O)(/N=C(/Nc1ccccn1)c1ccccc1)c1ccc(Cl)cc1` it was 1.53% (inactive); in that of `O=C(O)CSCC(=O)Nc1cccc(C(F)(F)F)c1`, 4.42% (inactive).
In the case of `O=C(CSc1nnc(Cc2ccccc2)n1-c1ccccc1)N1CCOCC1` it was -1.82% (inactive); in that of `O=C(CSCc1c(Cl)cccc1Cl)NN1C(=O)c2ccccc2C1=O`, 8.98% (inactive); in that of `O=C(/C=C/c1ccccc1)c1ccoc1`, 17.6% (inactive).
For `COc1ccccc1N1CCN(C(=O)c2cc(-c3ccc(Br)cc3)on2)CC1` the value was 33.2% (active); for `Cc1ccc(N2C(=O)CC(Sc3ncn[nH]3)C2=O)cc1` (stereo unspecified), -0.63% (inactive).
Turning to `Cc1ccsc1C(C(=O)NC1CCCCC1)N(C(=O)Cc1cccs1)C1CC1` (stereo unspecified), the inhibition was 34.2% (active).
As for `COc1ccccc1-n1nnnc1S(=O)(=O)Cc1ccc(Cl)cc1`, the inhibition was 32.4% (active).
In the case of `COc1ccc(-c2nc(CS(=O)CC(=O)N3CCc4ccccc4C3)c(C)o2)cc1` (stereo unspecified) it was 4.85% (inactive); in that of `CC(C)c1ccc(-c2noc(C3CCCN(S(C)(=O)=O)C3)n2)cc1` (stereo unspecified), -5.28% (inactive); in that of `C=CCOc1cccc(CNn2cn[nH]c2=S)c1`, 5.3% (inactive).
On to `Cc1cccc(NC(=S)Nc2ccc(Br)cc2)c1`, for which the inhibition was 0.28% (inactive).
Take `Clc1ccc(-n2nnnc2CN2CCCCC2)cc1Cl`: the inhibition is -0.16% (inactive).
Consider `CCCCC(=O)Nc1nc(C)c(-c2csc(Nc3ccc(Cl)cc3)n2)s1`, for which the inhibition is 1.53% (inactive).
On to `Cc1nc(C)c(C(=O)N(c2ccc(C)c(C)c2)C(C(=O)NCc2ccco2)c2ccccc2)s1` (stereo unspecified), for which the inhibition is -4.44% (inactive).
Consider `Cc1ccc2c(c1)c1ncnc(N3CCc4ccccc4C3)c1n2C`, for which the inhibition is 30% (active).
As for `O=C(CSCc1ccc(Br)cc1)Nc1ccc(S(=O)(=O)N2CCCCCC2)cc1`, the inhibition was 6.87% (inactive).
For the molecule `CC(C)n1c(C(O)c2ccccc2)nc2ccccc21` (stereo unspecified), the inhibition was 1.26% (inactive).
With `CCCCC(=O)Nc1ccc2c(c1)OCCO2`, the inhibition is -0.45% (inactive).
As for `CCOC(=O)c1sc(C)c2c1NC(C)(c1cccc3ccccc13)NC2=O` (stereo unspecified), the inhibition is 30.4% (active).
In the case of `CC(C)CNC(=S)NNC(=O)c1ccccc1OC(F)F` it was 9.35% (inactive); in that of `O=C(Nc1ccc(Oc2ccccc2)cc1)c1ccco1`, -0.32% (inactive).
For the molecule `CCN(CC)c1nc(-c2ccccc2)cc(C(F)(F)F)c1C#N`, the inhibition was 13.7% (inactive).
In the case of `Cc1oc(-c2ccccc2F)nc1CS(=O)(=O)CC(=O)NCCCN(C)C1CCCCC1`, the inhibition was 13.5% (inactive).

These data come from PubChem BioAssay AID738 (SRMLSC, 2007).
